Experimental data taken from PubChem BioAssay AID485364 (National Center for Advancing Translational Sciences (NCATS), 2010).
Hit rate of the full screen: of about 360,000 compounds, about 11,000 (3.1%) were called active. Roughly 4% stayed inconclusive and do not appear here. Only a selection was taken, and actives are over-represented in it overall. Unmarked numbers belong to inactive results. The call rests on the fitted dose curve; in most records, active means well fitted inhibition curve with a large enough effect; inconclusive means small, poorly fitted or top-dose-only effect; inactive means no such curve, though single readings can be large or run the other way.

The compounds below were run against Schistosoma mansoni thioredoxin glutathione reductase (TGR) (UniProt Q962Y6) (assay: qHTS Assay for the Inhibitors of Schistosoma Mansoni Peroxiredoxins). Details: purified TGR, DTNB reduction, TNB absorbance 405 nm; series mostly up to 114 µM; activity change, negative = inhibition: at the top concentration.
In short: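 Kinetic colorimetric format: TGR-catalysed, NADPH-driven DTNB reduction monitored via TNB absorbance. Enzyme dispensed at 20 nM; compound exposure 15 min at room temperature before reaction start.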
Further: nearly all actives have a fitted effect of over 60% in size.
On the % scale 0 is the no-effect control and ±100 the full control effect; potency means the concentration at half of the fitted maximal effect.

| SMILES | activity change, negative = inhibition | Potency |
| --- | --- | --- |
| Cc1ccc(Cn2c(C)c3cnn(CC(=O)NCc4ccccc4)c(=O)c3c2C)cc1 | -8.1% |  |
| CN1c2ccc(Cl)cc2-c2nc(SCC(=O)Nc3cc(F)ccc3F)ncc2S1(=O)=O | 0.619% |  |
| COc1ccc(-c2cc(C(=O)N(C)CC(=O)Nc3ccccc3Cl)c3ccccc3n2)cc1OC | 3.05% |  |
| Cc1cccc(N2CCN(C(=O)Cn3ncc4c5ccccc5n(C)c4c3=O)CC2C)c1 (stereo unspecified) | 5.55% |  |
| Cc1ccc(S(=O)(=O)n2cnc3ccccc32)c(C)c1 | -18.3% |  |
| COc1ccc2oc(-c3cccc(NC(=O)CSc4ccc(Cl)cc4)c3)nc2c1 | 3.2% |  |
| Cc1cc(C)n2nc(SCC(N)=O)nc2n1 | 1.42% |  |
| Cc1cccc(-n2ccnc2SCC(=O)Nc2cccc3ccccc23)c1C | -0.262% |  |
| O=C(NCc1ccco1)c1cc2sccc2n1Cc1ccc(F)cc1 | -20.7% |  |
| COC(=O)c1ccc(CSc2ccccc2C)o1 | 8.62% |  |
| COc1ccc(CCN2C(=O)N(c3cccc(OC)c3)C(=O)C2CC(=O)Nc2ccccc2)cc1 (stereo unspecified) | 2.12% |  |
| CCC(C)NC(=O)Cn1c(=O)n(-c2ccc(Cl)cc2)c(=O)c2c3c(sc21)CCCC3 (stereo unspecified) | 1.64% |  |
| CN(Cc1ccccc1)S(=O)(=O)c1ccc(F)c(C(=O)Nc2cccc(Cl)c2Cl)c1 | 12.7% |  |
| Cc1ccc(-c2cc(C(=O)NC3CCN(Cc4ccccc4)CC3)c3ccccc3n2)cc1 | -2.12% |  |
| Cc1cccc(NC(=O)c2ccc([N+](=O)[O-])o2)c1 |  | 31.6 µM (active) |
| CC(=O)N1CCN(C(=O)c2cc(-c3ccc(C)o3)nc3ccccc23)CC1 | -8.9% |  |
| NS(=O)(=O)c1ccc(CCNC(=O)CCCCCn2c(=O)[nH]c3ccccc3c2=O)cc1 | 2.15% |  |
| COc1ccccc1CNC(=O)c1ccccc1NC(=O)c1nsc2ccccc12 | 0.625% |  |
| CCc1nc2cccnc2n1-c1ccc(CC(=O)Nc2c(C)cccc2C)cc1 | -0.678% |  |
| O=C(O)CCn1cc(/C=C/C(=O)c2ccc(Cl)cc2)c(-c2cccc(Br)c2)n1 | 8.71% |  |
| CCOc1ccc2oc(=O)cc(CN3CCN(C(=O)c4ccc(F)cc4)CC3)c2c1 | -23.7% |  |
| O=C1N=c2ccccc2=C/C1=C\c1c(O)[nH]c(=S)[nH]c1=O |  | 10 µM (active) |
| CCOC(=O)c1cc2n(c1N)-c1ccccc1C2=O |  | 31.6 µM (active) |

| SMILES | activity change, negative = inhibition | Potency |
| --- | --- | --- |
| Cc1ccc(Cl)cc1NC(=O)C(C)n1nnc2sc(-c3ccccc3)cc2c1=O (stereo unspecified) | -5.46% |  |
| Cc1ccc(C(=O)Oc2ccc(C(=S)N3CCOCC3)cc2)cc1 | -7.9% |  |
| CCC1(CC)Cc2ccccc2-c2nc(CCl)[nH]c(=O)c21 |  | 3.16 µM (active) |
| COc1cccc(Nc2nc3ccccc3c3nncn23)c1 | 1.24% |  |
| COC(=O)c1cc(C)sc1NC(=O)CC1Nc2ccccc2NC1=O (stereo unspecified) | -27.8% |  |
| COc1ccc(NC(=O)c2sc3nc(-c4cc5cccc(OC)c5oc4=O)[nH]c(=O)c3c2C)cc1 | 0.376% |  |
| COC(=O)c1ccc(OC)c(Cn2c(=O)n(Cc3ccccc3)c(=O)c3c2c2cc(OC)ccc2n3C)c1 | -8.64% |  |
| CCOc1ccc(CNC(=O)c2cc(-c3ccc(Cl)s3)nc3ccccc23)cc1 | -1.13% |  |
| CCOc1ccc(Nc2nc3c(S(=O)(=O)c4cccc(Cl)c4)nnn3c3ccsc23)cc1 | 0.289% |  |
| O=C(CSc1nccn1Cc1ccc(Cl)cc1)NCc1ccccc1 | -4.14% |  |
| Cc1ccc(NNC(=O)C2CCC2)cc1C |  | 56.2 µM (active) |
| COC(=O)NNC1=CC(=O)CC(C)(C)C1 | -7.66% |  |
| CCOCCCNC(=O)c1c(NC(=O)Cc2coc3ccc(C)cc23)sc2c1CCC2 | 54% |  |
| CCN1CCC(N(Cc2ccc(F)cc2)C(=O)Nc2cc(C)ccc2C)CC1 | 5.4% |  |
| O=c1[nH]c(O)c(C=Nc2cc(F)cc(F)c2)c(=O)[nH]1 | -25.8% |  |
| COc1ccccc1N1CCN(c2ncnc3onc(-c4cccc(Cl)c4)c23)CC1 | -6.23% |  |
| CCn1c(O)c(N=NC(=O)c2cccc(S(=O)(=O)N3CCCCC3)c2)c2ccccc21 | 3.59% |  |
| Fc1ccc(CN2CCc3nc(Nc4ccccc4)ncc3C2)cc1F | -3.33% |  |
| COc1ccccc1CNC(=O)CCCn1c(=O)c2ccccc2n(CC(=O)Nc2ccc(C)cc2Cl)c1=O | 6.54% |  |
| CCCCC(O)(CCCC)C(=O)NN(C(=O)CCl)c1ccccc1 |  | 8.91 µM (active) |
| O=C1Cc2cc(S(=O)(=O)Nc3ccc(OC(F)(F)F)cc3)cc3c2N1CCC3 | 5.73% |  |
| Cc1ccc(-c2nc(CSCC(=O)NC3CCN(Cc4ccccc4)CC3)c(C)o2)cc1 | -35.5% |  |
| O=C1C(=O)N(CCCO)C(c2ccccc2)/C1=C(\O)c1ccc(Br)cc1 (stereo unspecified) | 11.9% |  |

| SMILES | activity change, negative = inhibition | Potency |
| --- | --- | --- |
| Oc1cc2c(cc1CN1CCN(c3ccccc3)CC1)OCO2 |  | 1.58 µM (active) |
| O=C(N/N=C/c1ccc(Br)o1)c1cncc(Br)c1 | 2.4% |  |
| CCN1CCN(c2cc(C)c3cc(NC(=O)c4cc(Cl)ccc4OC)ccc3n2)CC1 | 2.25% |  |
| COc1ccc(S(=O)(=O)NCCSc2nnnn2-c2ccccc2)cc1 | 1.78% |  |
| CCc1cc(C(c2ccccc2OC)N2CCOCC2)c(NC(=O)c2ccccc2)s1 (stereo unspecified) |  | 20 µM (active) |
| Cc1cc(SCc2c(F)cccc2Cl)nc(=O)[nH]1 | 3.88% |  |
| Cc1ccc(-c2cc(C(=O)N/N=C/C=C/c3ccco3)c3ccccc3n2)cc1C |  | 39.8 µM (active) |
| COC(=O)c1sccc1NC(=O)CCC1CCCC1 | 0.189% |  |
| CCn1c(CNC(=O)c2ccc(OC)c(OC)c2)nnc1SCC(=O)Nc1ccccc1 | 0% |  |
| CCc1cccc(CC)c1NC(=S)NCc1ccc2[nH]c(C)cc2c1 | 4.53% |  |
| CCN(CC(=O)Nc1ccc(Cl)c(S(=O)(=O)N(C)C)c1)Cc1nc2ccccc2c(=O)[nH]1 |  | 39.8 µM (active) |
| COc1ccc(S(=O)(=O)c2c(Nc3cccc(Cl)c3)sc(C(=O)c3ccccc3)c2N)cc1 | -2.74% |  |
| Cc1cc(C)c2[nH]c(=O)c(C(c3nnnn3Cc3ccc4c(c3)OCO4)N3CCCC3)cc2c1 (stereo unspecified) |  | 15.8 µM (active) |
| COc1ccc(Cc2nc3ccc(C(=O)NCc4ccccc4C)cc3o2)cc1 | 3.84% |  |
| O=C(c1ccco1)N1CCN(C(=S)Nc2cc(F)cc(F)c2)CC1 | -32.1% |  |
| Cc1cc2nc(-c3ccc(NC(=O)c4cc5ccccc5o4)cc3)oc2cc1C | -1.68% |  |
| COc1ccc(CNC(=O)c2ccc(NC(=O)N3CC4CCCN4c4ccccc43)cc2)cc1 (stereo unspecified) | -14.3% |  |
| O=[N+]([O-])c1cc(-c2nc(-c3ccccc3)no2)ccc1NCc1ccco1 | 9.25% |  |
| COc1cccc(-c2nc3n(n2)C(c2ccccc2Cl)C(C(N)=O)=C(C)N3)c1 (stereo unspecified) | -0.143% |  |
| Cc1ccc(N2C(=O)CC(N3CCSCC3)C2=O)c(C)c1 (stereo unspecified) |  | 50.1 µM (active) |
| O=C(/C=C/NCc1ccc(F)cc1)c1ccccc1 | 4.49% |  |
| COc1ccc(NC(=O)Cn2c(-c3ccc(OC)cc3)cn(-c3ccc(C)cc3)c2=O)cc1 | -3.25% |  |
| COc1ccc(-c2onc(C)c2C)cc1S(=O)(=O)NCC1CCN(Cc2cccc(F)c2)CC1 | 5.14% |  |

| SMILES | activity change, negative = inhibition | Potency |
| --- | --- | --- |
| COc1ccc(OC)c(CNC(=O)c2c3c(nc4ccccc24)C(=O)N(C2CCCCC2)C3)c1 | 4.02% |  |
| CC1=NC2(CCCc3c2no[n+]3[O-])N(O)C1(C)C (stereo unspecified) |  | 44.7 µM (active) |
| COc1ccc(Cn2c(C(=O)O)c(CNCCc3cccs3)c3ccc(OC)cc32)cc1 | 8.81% |  |
| COc1ccc(Cl)cc1NC(=O)Cn1nc(-c2ccc(C)cc2)n(C)c1=S | -1.27% |  |
| Cc1nc2ccc(S(=O)(=O)N(CC(=O)Nc3ccc(F)cc3)Cc3ccccc3)cc2s1 | 7.38% |  |
| O=C(/C=C/NNC(=O)c1cccc(Br)c1)c1ccccc1 | 0% |  |
| O=C(CCCC(=O)N1CCN(c2cccc(Cl)c2)CC1)c1ccccc1 | 14.1% |  |
| COc1ccc(CNC(=O)CSc2nc3ccccc3nc2Cc2ccccc2)cc1 | 8.87% |  |
| COC(=O)c1sccc1NN1C(=O)c2ccccc2C1=O | -0.191% |  |
| Cc1cc(C(=O)CCl)c(C)n1CC1COc2ccccc2O1 (stereo unspecified) |  | 10 µM (active) |
| Oc1ccc(C2Nc3cccc4cccc(c34)N2)cc1 |  | 14.1 µM (active) |
| COc1ccc(CCNc2ncnc3c2cnn3-c2ccc(C)cc2)cc1 | -0.478% |  |
| COc1ccc(C2CC(c3ccc(C)cc3)Nc3ncnn32)cc1 (stereo unspecified) | 7.07% |  |
| O=C(NCCc1csc(-c2ccc(C(F)(F)F)cc2)n1)C(=O)Nc1ccc(F)c(Cl)c1 | 5.45% |  |
| CCn1c(C)c(C)c2cc(C(=O)NCCc3cc(OC)ccc3OC)ccc21 | 5.8% |  |
| Cc1ccc(CSCC(N)C(=O)O)cc1 (stereo unspecified) |  | 28.2 µM (active) |
| O=C1C=C(c2ccc(Cl)cc2)C(=O)N1Nc1ccccc1 | -33.5% |  |
| COc1ccc(-c2onc(C)c2C)cc1S(=O)(=O)NCc1cccs1 | 10.8% |  |
| CCOC(=O)CC1=CC(=O)Nc2ccccc2N1 | 0% |  |
| CS(=O)(=O)Nc1cccc(C2=NN(S(=O)(=O)c3ccccc3)C(c3cccs3)C2)c1 (stereo unspecified) | 4.09% |  |
| Cc1cc(C)nc(S/C=C/C(=O)c2ccccc2)n1 |  | 1.12 µM (active) |
| CCCOc1ccc(C(=O)Nc2ccc3oc(-c4cccc(Cl)c4Cl)nc3c2)cc1 | -6.36% |  |
